Tb PYK inh – T. brucei pyruvate kinase inhibition | Q57TT1 | Potency, µM (top dose mostly 76.8 µM), most hits filed as inhibitors | hit rate 0.12% among 410,000 | TbPYK enzyme, Kinase-Glo Plus ATP luminescence, 45 min; further: nearly all actives have a fitted effect of over 50% in size
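Screened from lowest to highest concentration, compounds were pinned into TbPYK/substrate mixtures, and ADP (130 uM final) was added. Plates sat at room temperature for 45 min prior to Kinase-Glo Plus detection by luminescence.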
AMA1-RON2 inh – disrupts binding of P. falciparum AMA1 to RON2 | AlphaScreen AMA1-biotinylated RON2 peptide binding | Potency, µM (doses to about 58.2 µM), actives largely listed as inhibitors | hit rate 0.2% among 360,000; further: nearly all actives have a fitted effect of over 45% in size
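AMA1 (3D7) with his tag at 25 nM final met compounds first, then biotinylated RON2 peptide at 25 nM; detection used donor plus acceptor beads, 10 µg/mL apiece, read by AlphaScreen after 30 min at room temperature.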
RE007 growth inh – less growth of the S. pombe RE007 Vpr strain; S. pombe RE007 Vpr strain, BacTiter-Glo ATP luminescence, 24 h; Potency, µM (titrated, usually from 92.2 µM), most hits filed as inhibitors; hit rate 0.21% among 360,000; AID 651644; active means well fitted falling curve with a large enough effect; inconclusive means small, poorly fitted or top-dose-only effect; inactive means no such curve, though single readings can be large or run the other way; further: nearly all actives have a fitted effect of over 50% in size
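Fission yeast RE007 carrying one integrated HIV-1 vpr copy, seeded at OD 0.01 in PMG+AL medium with 23 nL pinned compound. Grown 24 h at 30 degrees; viability read by BacTiter-Glo luminescence after 5 min.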
Sm TGR block – inhibitors of Schistosoma mansoni thioredoxin glutathione reductase; purified TGR, DTNB reduction, TNB absorbance 405 nm; Potency, µM (top dose mostly 114 µM), hits mostly inhibitors; Q962Y6; hit rate 3% among 360,000; further: nearly all actives have a fitted effect of over 60% in size
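TGR 20 nM + NADPH 100 uM (dispensed conc.), cpd preinc 15 min RT; start with NADPH (500 uM addition) then DTNB (15 mM addition). Kinetic TNB absorbance, 405 nm filter. Four-parameter Hill fit across titration.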
LmPK inh – blocks Leishmania mexicana pyruvate kinase activity | Potency, µM (doses to about 57.5 µM), hits mostly inhibitors | purified LmPK, Kinase-Glo ATP luminescence, 1 h | Q27686 | hit rate 0.37% among 290,000
Target sequence (Q27686 whole entry, looked up): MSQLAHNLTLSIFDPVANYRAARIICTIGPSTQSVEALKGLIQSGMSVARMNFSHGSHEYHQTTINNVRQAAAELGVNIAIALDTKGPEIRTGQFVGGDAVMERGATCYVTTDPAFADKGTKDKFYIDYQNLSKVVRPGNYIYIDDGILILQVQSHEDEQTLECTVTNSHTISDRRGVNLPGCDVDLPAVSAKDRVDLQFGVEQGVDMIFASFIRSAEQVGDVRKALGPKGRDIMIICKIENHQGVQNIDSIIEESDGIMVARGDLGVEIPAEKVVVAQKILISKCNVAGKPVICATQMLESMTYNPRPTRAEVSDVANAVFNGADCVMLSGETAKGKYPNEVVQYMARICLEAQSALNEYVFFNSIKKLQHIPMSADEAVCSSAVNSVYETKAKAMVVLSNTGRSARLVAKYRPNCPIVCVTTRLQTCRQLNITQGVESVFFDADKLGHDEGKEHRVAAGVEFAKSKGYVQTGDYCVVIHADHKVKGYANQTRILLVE
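Kinase-Glo luminescence read after 1 h RT reaction of 0.1 nM LmPK with 0.5 mM PEP and 0.1 mM ADP. Activity scaled between uninhibited and enzyme-free controls.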
Numbers stand for hits; n = inactive; u = inconclusive; x = no result shown; [ ] = remark or other dose. Sampled rows, rich in hits. Any-hit rate of the full collection: about 3.2%. Unless noted, the call rests on the fitted dose curve; in most records, active means well fitted curve in the direction sought with a large enough effect; inconclusive means small, poorly fitted or top-dose-only effect, or another doubt; inactive means no such curve, though single readings can be large; an effect the other way counts as inactive or inconclusive.

SMILES	Tb PYK inh	AMA1-RON2 inh	RE007 growth inh	Sm TGR block	LmPK inh
Cc1ccccc1C(=O)OCc1cc(=O)n2nc(C3CCCCC3)sc2n1	n	x	x	n	x
O=C(Cn1ncn2c(cc3ccccc32)c1=O)NCc1ccco1	n	n	n	32µM	n
COc1ccc(/C=C2\CCCC(C(=O)C(F)(F)F)=C2O)cc1OC	x	x	x	32µM	n
COc1ccc(OC)c(C2C(C(=O)Nc3ccc(C)cc3)=C(C)Nc3nnnn32)c1 (stereo not drawn)	n	x	x	n	x
Cc1ccc2c(c1)c1c(c(=O)n(Cc3ccccc3)c(=O)n1Cc1ccccc1F)n2C	n	x	x	n	x
C/C=C\C=C\C(=O)Nc1cccc(C2=NOC3(C2)C[C@H](C(N)=O)N(C(=O)c2ccccc2C(=O)c2ccccc2)C3)c1 (stereo partly drawn)	n	n	n	3.16µM	n
COc1ccc(NC(=O)Cn2c(SCc3ccc(C)cc3)nc3cccnc32)c(OC)c1	n	x	x	n	x
O=C(Nc1ccccc1)c1ccc(NCCN2CCOCC2)c(S(=O)(=O)N2CCOCC2)c1	n	n	n	n	n
COc1ccc(CCNc2oc(-c3ccccc3OC)nc2C#N)cc1	n	n	n	14µM	n
O=C(c1ccco1)c1nnn(Cc2ccccc2)c1-c1ccccc1	n	n	n	31.6µM	n
Cc1ccc(C)c(CN2CCCN(CC(=O)Nc3ccc(C)c(C)c3)S2(=O)=O)c1	n[15.4 µM]	x	x	n	x
Cc1sc2nc(CN3CCCCC3)nc(Cl)c2c1C	n	n	n	50µM	n
O=C1ON=C(c2ccccc2)/C1=C/c1ccc(-c2ccccc2[N+](=O)[O-])o1	u	u	n	11µM	n
O=C(O)CSc1ncnc2c1oc1ccccc12	n	n	n	n	n
Cc1cc(NC(=O)CCl)nn1C	n	n	n	28µM	n
NC[C@@H]1O[C@@H](O[C@H]2[C@@H](O)[C@H](O[C@@H]3[C@@H](O)[C@@H](N)C[C@H](N)[C@H]3O[C@H]3O[C@H](CN)[C@@H](O)[C@@H](O)[C@H]3N)O[C@H]2CO)[C@H](N)[C@@H](O)[C@@H]1O	n	x	x	x	x
O=C(NN=Cc1ccc(F)cc1)c1ccccc1NS(=O)(=O)c1cccs1	n	n	n	x	x
CN1c2ccccc2C(C)(C)[C@]12C=Cc1cc(O)ccc1O2	n	u	n	n	n
CCOC(=O)C1CCN(C(=O)Cn2c(=O)oc3cc(S(=O)(=O)N4CCC(C)CC4)ccc32)CC1	n	x	x	n	x
COc1ccc2c(ccc[n+]2CC(=O)c2ccccc2)c1	n	n	n	n	n
C=CCc1ccccc1OCC(O)CNC (stereo not drawn)	n	n	n	25µM	n
COn1c(C)c(C)c2c3nonc3ccc21	n	n	u	20µM	n
CC(C)Oc1cccc(C(=O)Nc2ccc(N3CCN(C)CC3)cc2)c1	n	n	n	40µM	n
OC1=C(O)c2nc3cc(C(F)(F)F)ccc3nc21	n	28.2µM	n	n	n
COc1ccc(/C=N/N2CCN(C)CC2)c(OC)c1OC	n	n	n	50µM	n
SMILES	Tb PYK inh	AMA1-RON2 inh	RE007 growth inh	Sm TGR block	LmPK inh
CCCCc1nc2c(c3c1C[C@H](C)OC3)CN(C(=O)c1ccco1)CC2	x	x	x	x	n[11.5 µM]
Cc1ccc(SCC(=O)NCc2ccco2)cc1	n	n	n	u	n
COc1ccc(/C=C2\C(=O)ON=C2c2cccc([N+](=O)[O-])c2)cc1	x	x	x	11µM	n
Cc1c(/C(O)=C2\C(=O)C(=O)N(CCCN(C)C)C2c2cccs2)cnn1-c1ccccc1 (stereo not drawn)	n	n	n	x	x
N/C(=N\OC(=O)/C=C/c1ccccc1)c1ccccc1	n	n	n	n	14µM
CCC(C)[C@H](NC(=O)[C@@H]1CSC2c3ccccc3C(=O)N21)C(=O)NCc1ccco1 (stereo partly drawn)	n	n	n	45µM	n
CCN(CC)CCNC(=O)CS(=O)Cc1nc(-c2ccc(C)cc2)oc1C (stereo not drawn)	n	n	n	n	n
CCN(c1ccc(NC(=O)COC(=O)/C=C/c2cccs2)cc1)C(C)C	n	18µM	u	n	n
OCc1ccnc2c(O)cccc12	n	11.2µM	n	14.1µM	n
O=C(N/N=C\c1ccc([N+](=O)[O-])o1)c1cncc(Br)c1	n	n	n	35µM	n
CC1(C)CC(=O)c2c(oc3cc(O)c(O)cc23)C1	n	1.58µM	n	u	n
O=C(CCS(=O)(=O)c1ccccc1)N(CCCN1CCOCC1)c1nc2ccc(F)cc2s1	n	n	n	12.6µM	x
O=C(/C=C/c1ccco1)NCC1COc2ccccc2O1 (stereo not drawn)	n	n	n	0.89µM	n
CSCc1ccc(C(=O)NCCSc2ccc(Br)cc2)cc1	n	n	n	n	n
CCCCn1c(N)c(N(CC(C)C)C(=O)c2cc(-c3ccco3)nc3ccccc23)c(=O)[nH]c1=O	n	n	n	22µM	x
Cc1ccccc1S(=O)(=O)Nc1nc2ccccc2nc1Cl	n	n	n	n	n
COCCn1nnnc1C(c1ccccc1)N1CCN(c2ccccc2)CC1 (stereo not drawn)	n	u	n	n	n
N#Cc1ccc(-c2ccc(C3Nc4ccccc4C(=O)N3O)o2)cc1 (stereo not drawn)	n	x	x	5µM	x
CCCCn1c(=O)[nH]c(=O)c2c1nc(-c1ccc(-c3ccccc3Br)o1)n2CC	n	n	n	13µM	n
O=C(CN1C(=O)c2ccccc2C1=O)Nc1sc2c(c1C(=O)NCC1CCCO1)CCC2 (stereo not drawn)	n	n	n	79.4µM	n
COc1ccc(/C=C/C=C2C(=O)NC(=S)NC2=O)cc1	u	n	n	x	x
CCOC(=O)c1ccc(NC(=O)CCc2c(C)nc3c(c(C)nn3C)c2C)cc1	n	x	x	n	x
O=C(NC1CCCCC1)c1ccc(CSc2nc3cccnc3n2Cc2ccc(F)cc2)cc1	n	x	x	n	x
C[C@@H](NC(=O)CN(c1ccccc1)S(=O)(=O)N(C)C)c1ccccc1	n	x	x	n	x
COc1cc(/C=C2\C(=O)ON=C2c2ccccc2)cc(OC)c1OC	u	n	n	8.9µM	n
Cc1ccc(C(=O)OC2=C(C(=O)c3ccccc3)N(C)S(=O)(=O)c3ccccc32)cc1	n	x	x	n	x
O=[N+]([O-])/C(C(Cl)=C(Cl)Cl)=C(/Sc1ccccc1)N1CCCCC1	n	n	n	28µM	n
CCOc1ccccc1C1C(C(N)=O)=C(C)Nc2nc(-c3cccc(C)c3)nn21 (stereo not drawn)	n	n	n	40µM	n
